# Assay results taken from PubChem BioAssay (NCATS).
# A number with no mark means an inactive call. Records with an inconclusive call do not appear. A call without a number means that no potency is given here. Calls of active or inactive are those of the source. The call rests on the fitted dose curve; in most records, active means well fitted curve in the direction sought with a large enough effect; inconclusive means small, poorly fitted or top-dose-only effect, or another doubt; inactive means no such curve, though single readings can be large; an effect the other way counts as inactive or inconclusive.
# Experiments:
# [1] = Cellular Toxicity (caspase-3) Mesangial (AID 660); details: mesangial cells, normalized: DMSO 0%, 100 µM tamoxifen 100%; at 91.7 µM (top of the series);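 further: combined caspase 3 and 7 activity read by Caspase-Glo luminescence; cells exposed to compound for 16 h before the caspase read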
# In short: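 Mesangial cells, 1000/well, 5 h settle at 37 °C; compound 16 h, 37 °C; Caspase-Glo 3/7 reagent 20 min RT; luminescence. Norm.: DMSO = 0%, tamoxifen 100 uM = 100%. AC50, Hill fit.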
# [2] = Cellular Toxicity (caspase-3) SK-N-SH (AID 661)
# In short: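 Human neuroblastoma SK-N-SH, 1500 cells/well, 5 hr pre-incubation, then compound 16 hr, 37 °C. Caspase-Glo 3/7 reagent, 1 hr RT, luminescence. Norm. to DMSO/10 uM staurosporine; Hill-fit AC50.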
# [3] = Cellular Toxicity (caspase-3) H-4-II-E (AID 663); details: H-4-II-E rat hepatoma, scaled: DMSO 0%, 100 µM tamoxifen 100%; at 92.2 µM (top of the series)
# In short: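 Apoptosis induction is scored as increased luminescence from caspase 3/7 substrate cleavage in rat hepatoma H-4-II-E cells exposed to compound for 16 hr. Activity is scaled between DMSO and 100 uM tamoxifen.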
# [4] = Cellular Toxicity (caspase-3) Hek293 (AID 664); details: HEK293 caspase-3 activation, DMSO = 0%, 100 µM tamoxifen = 100%; at 92.2 µM (top of the series);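 further: cells exposed to compound for 16 h at 37 °C before readout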
# In short: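 Cells plated, 5 hr at 37 °C; compounds added; 16 hr at 37 °C; Caspase-Glo 3/7 reagent, 20 min RT; luminescence read. Activation expressed relative to DMSO and 100 uM tamoxifen, AC50 by Hill model.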
# [5] = Cellular Toxicity (caspase-3) NIH 3T3 (AID 666)
# In short: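 Luminescence from aminoluciferin released by caspase-3/7 cleavage of a peptide substrate served as read-out. Mouse fibroblast NIH 3T3 cells were exposed to compounds over a concentration range for 16 hours, and AC50 values came from standard Hill modelling.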
# [6] = molecular target: Cytochrome P450 3A4 (Homo sapiens) (UniProt P08684); experiment: qHTS Assay for Inhibitors and Substrates of Cytochrome P450 3A4 (AID 884); further: nearly all actives have a fitted effect of over 50% in size
# Sequence of Cytochrome P450 3A4 (Homo sapiens) (P08684 whole entry, looked up): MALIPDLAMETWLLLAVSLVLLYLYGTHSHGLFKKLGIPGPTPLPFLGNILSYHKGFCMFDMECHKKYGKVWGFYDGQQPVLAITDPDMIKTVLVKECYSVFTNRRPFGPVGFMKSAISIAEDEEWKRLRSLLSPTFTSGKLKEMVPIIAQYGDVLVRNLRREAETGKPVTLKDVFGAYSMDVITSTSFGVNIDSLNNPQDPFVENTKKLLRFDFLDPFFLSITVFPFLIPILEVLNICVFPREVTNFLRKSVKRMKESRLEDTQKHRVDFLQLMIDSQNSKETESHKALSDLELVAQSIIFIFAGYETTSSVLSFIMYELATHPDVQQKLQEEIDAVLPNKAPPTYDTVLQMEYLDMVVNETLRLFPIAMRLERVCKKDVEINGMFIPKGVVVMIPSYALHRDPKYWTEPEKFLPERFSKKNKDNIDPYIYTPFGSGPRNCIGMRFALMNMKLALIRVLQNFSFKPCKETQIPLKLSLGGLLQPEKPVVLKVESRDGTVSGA
# In short: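 20 nM human CYP3A4 with 25 uM Luciferin-PPXE (at KM) in 200 mM KPO4, preincubated 10 min with compound; NADPH regeneration started a 60 min RT reaction. Luciferin detected by luminescence, normalized to 57 uM ketoconazole as full inhibition.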
# [7] = MultiTox-Fluor Cytotoxicity Assay - LYMP1-001 - Dead Cells (AID 946)
# In short: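 In this qHTS, 15 uM tetraoctylammonium bromide defined 100% and DMSO defined basal activity. Lymphoblastoid cells (LYMP1-001, 2500 per well) received compound for 16 hr at 37 C before a fluorogenic dead-cell substrate readout at 485/520 nm.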
# [8] = MultiTox-Fluor Cytotoxicity Assay - LYMP1-001 - Live Cells (AID 947)
# [9] = Cell Viability - LYMP1-002 - Assay at 16 hr (AID 948)
# In short: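 LYMP1-002 human lymphoblastoid cells, 2500/well; 5 hr 37 C; cpd 16 hr 37 C; CellTiter-Glo 30 min RT; luminescence (ATP). Concentration-response, Hill-fit AC50. Pos ctrl tetraoctylammonium bromide.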
# [10] = MultiTox-Fluor Cytotoxicity Assay - LYMP1-002 - Live Cells (AID 955)
# In short: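 Read-out is live-cell protease activity (cell-permeant GF-AFC substrate, fluorescence Ex/Em=405/510), where a decrease indicates acute toxicity. Human lymphoblastoid cells were treated 16 hours at 37 C in a concentration series, and AC50 values came from standard Hill modelling.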
# [11] = MultiTox-Fluor Cytotoxicity Assay - LYMP1-002 - Dead Cells (AID 960); further: nearly all actives have a fitted effect of over 60% in size
# In short: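 LYMP1-002 cells 2500/well; 5 hr 37 C pre-incubation; compound 16 hr 37 C; MultiTox-Fluor reagent 60 min RT; dead-cell fluor Ex/Em 485/520. Norm. to DMSO (0%) vs 15 uM tetraoctylammonium bromide (100%); Hill AC50.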
# [12] = MultiTox-Fluor Cytotoxicity Assay - LYMP1-003 - Dead Cells (AID 961); further: nearly all actives have a fitted effect of over 70% in size
# In short: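 Acute toxicity is scored as increased dead-cell protease activity in human lymphoblastoid LYMP1-003 cells after 16 h compound exposure in complete culture medium. Activity is normalized to DMSO basal and 15 uM tetraoctylammonium bromide as full response.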
# [13] = MultiTox-Fluor Cytotoxicity Assay - LYMP1-003 - Live Cells (AID 962);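 further: cells exposed to compound for 16 hours at 37 °C; cytotoxic hits lower the live-cell protease signal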
# In short: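 qHTS, 1536-well; 2500 cells/well LYMP1-003; 5 hr 37 C settle; cpd 16 hr 37 C; MultiTox-Fluor reagent 60 min RT; live-cell protease fluor. 405/510; Hill-fit AC50; tetraoctylammonium bromide pos. ctrl.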
# [14] = Cell Viability - LYMP1-003 - Assay at 24 hr (AID 963)
# In short: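 Cells seeded at 2500/well, 5 hr at 37 C; compounds added; 24 hr at 37 C; CellTiter-Glo added, 30 min room temperature; luminescence read. Decrease in ATP taken as cytotoxicity, AC50 from Hill modelling.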
# [15] = Cell Viability - LYMP1-003 - Assay at 40 hr (AID 964); further: nearly all actives have a fitted effect of over 60% in size
# In short: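 Cells were seeded at 2500 per well and incubated 5 hr at 37 C. Compounds were added across a concentration series and left 40 hr at 37 C. CellTiter-Glo was added for 30 min at room temperature before luminescence reading.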
# [16] = Cell Viability - LYMP2-003 (AID 965);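 further: cells exposed to compounds for 24 h before reading; nearly all actives have a fitted effect of over 50% in size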
# In short: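 CellTiter-Glo luminescence (cellular ATP) after 24 h compound exposure at 37 C in complete medium; 2500 cells/well, 5 h settling beforehand. Concentration-response fitted to standard Hill equation for AC50. Tetraoctylammonium bromide served as positive control.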
# [17] = Cell Viability - LYMP2-004 (AID 966); further: nearly all actives have a fitted effect of over 65% in size
# In short: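 Cells seeded 2500/well, rested 5 hr at 37 C, dosed across a concentration series, incubated 24 hr at 37 C, then CellTiter-Glo added for 30 min at room temperature and luminescence read. Hill fitting gave AC50.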
# [18] = Cellular Toxicity (caspase-3) Renal Proximal Tubule (AID 667); details: Potency: caspase-3 activation;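 further: cells exposed to compound for 16 hours at 37 °C before detection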
# In short: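 Luminescent caspase 3/7 signal from peptide-aminoluciferin cleavage measures apoptosis in freshly isolated rat kidney proximal tubule cells after 16 h compound exposure. Concentration-response data are normalized to DMSO and 10 uM staurosporine, and AC50 values come from Hill equation fits.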
# [19] = Cell Viability - LYMP2-001 (AID 921); further: nearly all actives have a fitted effect of over 70% in size; further: potency means the concentration at half of the fitted maximal effect
# In short: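 CellTiter-Glo luminescence (intracellular ATP) after 24 hr compound exposure at 37 C, 2500 lymphoblastoid cells/well in complete medium. AC50 fitted with standard Hill equation; tetraoctylammonium bromide positive control.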
# [20] = Cellular Toxicity (caspase-3) N2a (AID 665);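 further: compound exposure lasted 16 h at 37 °C before readout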
# In short: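 N2a cells, 1500/well, 5 h settle at 37 °C; cpd 16 h, 37 °C; Caspase-Glo 3/7, 1 h RT; luminescence. Norm: DMSO = 0, 10 uM staurosporine = 100%. AC50, Hill fit.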
Structure (SMILES),caspase-3 activation [1],outcome [2],caspase-3 activation [3],caspase-3 activation [4],outcome [5],Potency [6],outcome [7],outcome [8],outcome [9],outcome [10],outcome [11],Potency [12],Potency [13],Potency [14],Potency [15],Potency [16],Potency [17],Potency [18],Potency [19],outcome [20]
c1ccc2[nH]cnc2c1,0.6%,inactive,-0.984%,-0.791%,inactive,inactive,inactive,inactive,inactive,inactive,inactive,inactive,inactive,inactive,inactive,inactive,inactive,,,
CCCCOCCOCCOCCCC,-0.157%,inactive,-0.168%,-0.809%,inactive,inactive,inactive,,inactive,inactive,inactive,inactive,inactive,inactive,inactive,inactive,inactive,inactive,inactive,
CNC(=O)N(c1ccccc1)c1ccccc1,0.477%,inactive,1.51%,0.502%,inactive,inactive,inactive,inactive,inactive,inactive,inactive,inactive,inactive,inactive,inactive,inactive,inactive,inactive,inactive,
O=CNc1ccccc1,-0.303%,inactive,0.272%,1.41%,,,inactive,inactive,inactive,inactive,,inactive,inactive,inactive,inactive,inactive,inactive,,inactive,
NC=O,-0.458%,inactive,0.414%,-1.11%,,inactive,inactive,inactive,inactive,inactive,inactive,inactive,inactive,inactive,inactive,inactive,inactive,inactive,inactive,
CCc1ccccc1,-1.29%,inactive,1.3%,-0.962%,inactive,inactive,inactive,inactive,inactive,inactive,inactive,,inactive,inactive,inactive,inactive,inactive,,inactive,
COc1ccc(N)c(C)c1,2.2%,inactive,0.764%,-0.876%,,inactive,inactive,inactive,inactive,inactive,inactive,inactive,inactive,inactive,inactive,inactive,inactive,inactive,inactive,
CCCCC(=O)N(C)C,0.37%,inactive,-1.29%,1.13%,inactive,inactive,inactive,,inactive,inactive,inactive,inactive,inactive,inactive,inactive,inactive,inactive,inactive,inactive,
CC(C)Cc1nccs1,1.49%,inactive,0.155%,2.01%,,inactive,inactive,inactive,inactive,inactive,inactive,inactive,inactive,inactive,inactive,inactive,inactive,inactive,inactive,
C1CCOC1,-0.124%,inactive,0.164%,-1.25%,inactive,,inactive,inactive,inactive,inactive,inactive,inactive,inactive,inactive,inactive,inactive,,inactive,inactive,
CCCCC(CC)C(=O)O (configuration not stated),0.178%,inactive,-0.144%,2.49%,inactive,inactive,inactive,inactive,inactive,inactive,inactive,inactive,inactive,inactive,inactive,inactive,inactive,inactive,inactive,
O=C1C=CCCC1,-1.96%,inactive,0.0441%,3.14%,inactive,inactive,inactive,inactive,inactive,inactive,inactive,inactive,inactive,inactive,inactive,inactive,inactive,inactive,inactive,
CCCCC/C=C/C=C/C=O,0.621%,inactive,,163% (active),inactive,,inactive,inactive,inactive,inactive,,inactive,inactive,inactive,inactive,,,inactive,50.1 µM (active),inactive
N#CCc1ccccc1[N+](=O)[O-],-0.803%,inactive,1.83%,,inactive,inactive,inactive,inactive,inactive,inactive,inactive,inactive,inactive,inactive,inactive,inactive,inactive,inactive,,
CC(=O)c1ccc([N+](=O)[O-])cc1,-0.175%,inactive,0.949%,-0.704%,inactive,inactive,inactive,inactive,inactive,inactive,inactive,inactive,inactive,inactive,inactive,inactive,inactive,inactive,inactive,
CCCCC(CC)CO (configuration not stated),-0.254%,inactive,1.2%,1.6%,inactive,inactive,inactive,inactive,inactive,inactive,inactive,inactive,inactive,inactive,inactive,inactive,inactive,,inactive,
CCC(C)(C)C,0.949%,inactive,-0.587%,-1.96%,inactive,inactive,inactive,inactive,inactive,inactive,inactive,inactive,inactive,inactive,inactive,inactive,inactive,inactive,inactive,
CC(=O)Nc1ccccc1C,2.04%,inactive,1.63%,3.57%,inactive,inactive,inactive,inactive,inactive,inactive,,inactive,inactive,inactive,inactive,inactive,inactive,inactive,inactive,
O=C(O)c1ccccc1C(=O)O,1.74%,inactive,-0.105%,3.14%,inactive,,inactive,inactive,inactive,inactive,inactive,,inactive,inactive,inactive,inactive,inactive,inactive,inactive,
O=c1[nH][nH]c(=O)c2cc([N+](=O)[O-])ccc12,-0.0154%,inactive,-0.659%,4.2%,inactive,inactive,inactive,inactive,inactive,inactive,inactive,inactive,inactive,inactive,inactive,inactive,inactive,inactive,inactive,
O=C(O)c1ccccc1[N+](=O)[O-],0.745%,inactive,1.85%,2.82%,inactive,inactive,inactive,inactive,inactive,inactive,,,inactive,inactive,inactive,inactive,inactive,,inactive,
Nc1cccc([N+](=O)[O-])c1,-0.828%,inactive,0.491%,0.377%,inactive,inactive,inactive,inactive,inactive,inactive,inactive,,inactive,inactive,inactive,inactive,,inactive,,
Cc1ccc2nc(-c3ccc(N)cc3)sc2c1S(=O)(=O)O,-3.9%,inactive,-4.87%,-8.94%,,,inactive,inactive,inactive,inactive,inactive,inactive,inactive,inactive,inactive,inactive,inactive,,inactive,
COc1ccc(OC)cc1,0.503%,inactive,-0.441%,0.282%,inactive,inactive,inactive,inactive,inactive,inactive,inactive,inactive,inactive,inactive,inactive,inactive,inactive,inactive,inactive,
